Experimental data taken from PubChem BioAssay (NCI).
The panel holds about 79,000 compounds, 15% with a hit somewhere; the sample as a whole holds those more often. Active and inactive are the calls of the source. Rule as the data show it: active = growth inhibition above about 70%; inactive = the rest.

Legend:
[1] = NCI Yeast Anticancer Drug Screen. Data for the wt1 strain (AID 149);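 also: 0% = growth of vehicle-treated wt1 cultures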; settings: S. cerevisiae wt1 strain (SPY 50644) growth inhibition, active compounds read high
In short: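 Yeast wt1 strain exposed to compounds; growth inhibition measured relative to vehicle-treated controls.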

[2] = NCI Yeast Anticancer Drug Screen. Data for the rad50EPP+ strain (AID 151);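 also: 0% = growth of vehicle-treated control cultures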; settings: S. cerevisiae rad50 mutant strain, active compounds read high
In short: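 Compounds were applied to the rad50EPP+ yeast strain, which bears a defined DNA repair alteration, and growth inhibition was determined relative to vehicle-treated cultures.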

[3] = NCI Yeast Anticancer Drug Screen. Data for the mgt1 strain (AID 153); settings: S. cerevisiae mgt1 mutant growth inhibition, active compounds read high
In short: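 Strain: mgt1 yeast, one of a set carrying defined DNA damage repair or cell cycle control alterations. Compound-treated growth compared with vehicle.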

[4] = NCI Yeast Anticancer Drug Screen. Data for the rad50 strain (AID 155);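 also: 0% = growth of vehicle-only cultures of the same strain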; settings: S. cerevisiae rad50 strain growth inhibition, active compounds read high
In short: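 Yeast carrying a defined DNA repair defect were exposed to test compounds, and growth was compared with vehicle-treated controls to give percent inhibition.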

[5] = NCI Yeast Anticancer Drug Screen. Data for the mec2-1 strain (AID 157); settings: S. cerevisiae mec2-1 strain, active compounds read high
In short: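 Strain: mec2-1 (DNA repair/cell cycle alteration). Compound exposure, then growth measured; inhibition expressed relative to vehicle.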

[6] = NCI Yeast Anticancer Drug Screen. Data for the rad14 strain (AID 159);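 also: 0% = growth of vehicle-treated control cultures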; settings: S. cerevisiae rad14 strain growth inhibition, active compounds read high
In short: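 Yeast cells carrying a defined DNA-repair defect were exposed to compounds, and growth inhibition was calculated relative to vehicle-treated control cultures.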

[7] = NCI Yeast Anticancer Drug Screen. Data for the sgs1 mgt1 strain (AID 161);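 also: 0% = growth of cultures given vehicle only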; settings: S. cerevisiae sgs1 mgt1 strain, active compounds read high
In short: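 Read-out: growth inhibition vs vehicle controls. Cells: mutant yeast strain deficient in DNA damage repair.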

[8] = NCI Yeast Anticancer Drug Screen. Data for the CLN2oe strain (AID 163);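 also: 0% = growth of vehicle-only control cultures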; settings: S. cerevisiae CLN2oe strain, active compounds read high
In short: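 Growth of a genetically modified yeast strain is measured after compound exposure and compared with cultures given vehicle alone.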

[9] = NCI Yeast Anticancer Drug Screen. Data for the cln2 rad14 strain (AID 165);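 also: 0% = growth equal to vehicle treated cultures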; settings: S. cerevisiae cln2 rad14 strain, active compounds read high
In short: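 Compounds are applied to the cln2 rad14 yeast strain, and growth is then compared with that of vehicle-treated cultures to give inhibition.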

[10] = NCI Yeast Anticancer Drug Screen. Data for the bub3 strain (AID 167); settings: S. cerevisiae bub3 mutant strain, active compounds read high
In short: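 Compounds were applied to a genetically altered yeast strain carrying a cell-cycle control defect. Growth inhibition was scored against vehicle-treated controls.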

[11] = NCI Yeast Anticancer Drug Screen. Data for the wt2 strain (AID 169);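 also: 0% = growth of vehicle-treated yeast cultures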; settings: S. cerevisiae wt2 strain growth inhibition, active compounds read high
In short: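 This strain belongs to a panel of yeast strains with defined genetic alterations in DNA damage repair or cell cycle control. Compounds are applied, and growth inhibition is measured against vehicle-treated cultures.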

[12] = NCI Yeast Anticancer Drug Screen. Data for the mlh1 strain (AID 171);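 also: 0% = growth of vehicle-treated control cultures of the same strain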; settings: S. cerevisiae mlh1 strain growth inhibition, active compounds read high
In short: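 Growth of the mutant yeast strain after compound exposure, expressed as inhibition relative to vehicle-only controls.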

[13] = NCI Yeast Anticancer Drug Screen. Data for the mlh1 rad18 strain (AID 175); settings: S. cerevisiae mlh1 rad18 strain growth inhibition, active compounds read high
In short: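 Read-out is yeast growth inhibition, calculated against vehicle-only controls. The compound was applied to a strain engineered with DNA damage repair alterations.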

[14] = NCI Yeast Anticancer Drug Screen. Data for the rad18 strain (AID 177); settings: S. cerevisiae rad18 mutant growth inhibition, active compounds read high
In short: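 Growth of the mutant yeast strain after compound exposure, normalised to vehicle-only cultures.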

[15] = NCI Yeast Anticancer Drug Screen. Data for the sgs1 strain (AID 173);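 also: 0% = growth of vehicle-only control cultures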; settings: S. cerevisiae sgs1 mutant, active compounds read high
In short: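 Growth of a yeast strain bearing a defined genetic alteration is measured after compound treatment. Inhibition is expressed relative to vehicle-only controls.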

[16] = at 5.0 µM (retest, dose inferred, filed as 0.5)
[17] = at 50.0 µM (retest, dose inferred, filed as 5.0)

Measured: growth inhibition

CC1=C(SCc2ccccc2)C(=O)c2ccccc2C1=O
inactive: [1]; at 1.2 µM -15% | [1]; at 3.7 µM -15% | [1]; at 11.0 µM -7% | [1]; at 33.0 µM 64% | [2]; at 1.2 µM -28% | [2]; at 3.7 µM -20% | [2]; at 11.0 µM -4% | [2]; at 33.0 µM 35% | [2]; at 100.0 µM 59% | [3]; at 1.2 µM -74% | [3]; at 3.7 µM -64% | [3]; at 11.0 µM -51% | [3]; at 33.0 µM 43% | [4]; at 1.2 µM -12% | [4]; at 3.7 µM -22% | [4]; at 11.0 µM 8% | [4]; at 50.0 µM 68.9% | [5]; at 1.2 µM -78% | [5]; at 3.7 µM -69% | [5]; at 11.0 µM -68% | [5]; at 50.0 µM 51.1% | [6]; at 1.2 µM -32% | [6]; at 3.7 µM -37% | [6]; at 11.0 µM -35% | [7]; [16] -23% | [7]; [17] 34% | [8]; at 1.2 µM -44% | [8]; at 3.7 µM -22% | [8]; at 11.0 µM -27% | [8]; at 33.0 µM 63% | [9]; [16] 44% | [9]; [17] 53% | [9]; at 50.0 µM 46.2% | [10]; at 1.2 µM -14% | [10]; at 3.7 µM -17% | [10]; [16] 20% | [10]; at 11.0 µM 26% | [10]; [17] 64% | [11]; at 1.2 µM -19% | [11]; at 3.7 µM -40% | [11]; at 11.0 µM -10% | [12]; at 1.2 µM -43% | [12]; at 3.7 µM -29% | [12]; at 11.0 µM -19% | [12]; at 33.0 µM 62% | [14]; at 1.2 µM -23% | [14]; at 3.7 µM -46% | [14]; at 11.0 µM -27%
active: [1]; at 100.0 µM 91% | [3]; at 100.0 µM 89% | [4]; [16] 99% | [4]; at 33.0 µM 81% | [4]; [17] 91% | [4]; at 100.0 µM 87% | [5]; [16] 98% | [5]; at 33.0 µM 74% | [5]; [17] 92% | [5]; at 100.0 µM 90% | [6]; at 33.0 µM 85% | [6]; at 100.0 µM 92% | [7]; at 50.0 µM 71.3% | [8]; at 100.0 µM 80% | [10]; at 33.0 µM 84% | [10]; at 50.0 µM 79% | [10]; at 100.0 µM 90% | [11]; at 33.0 µM 75% | [11]; at 100.0 µM 92% | [12]; at 100.0 µM 89% | [13]; [16] 99% | [13]; [17] 92% | [13]; at 50.0 µM 73.5% | [14]; at 33.0 µM 79% | [14]; at 100.0 µM 90%

O=[N+]([O-])/C=C/c1cc(Cl)c(/C=C/[N+](=O)[O-])cc1Cl
active: [2]; at 100.0 µM 70% | [3]; at 33.0 µM 96% | [3]; at 100.0 µM 92% | [4]; at 11.0 µM 81% | [4]; at 33.0 µM 97% | [4]; at 50.0 µM 79.7% | [4]; at 100.0 µM 94% | [5]; at 33.0 µM 81% | [5]; at 50.0 µM 73.5% | [5]; at 100.0 µM 85% | [6]; at 11.0 µM 93% | [6]; at 33.0 µM 97% | [6]; at 100.0 µM 92% | [7]; [17] 73% | [7]; at 50.0 µM 74.8% | [8]; at 100.0 µM 73% | [10]; at 11.0 µM 84% | [10]; at 33.0 µM 92% | [10]; [17] 96% | [10]; at 50.0 µM 79.2% | [10]; at 100.0 µM 91% | [11]; at 33.0 µM 91% | [12]; at 33.0 µM 96% | [12]; at 100.0 µM 92% | [13]; [17] 77% | [14]; at 11.0 µM 78% | [14]; at 33.0 µM 95% | [14]; at 100.0 µM 89%
inactive: [1]; at 1.2 µM 25% | [1]; at 3.7 µM 32% | [1]; at 11.0 µM 43% | [1]; at 33.0 µM 42% | [1]; at 100.0 µM 37% | [2]; at 1.2 µM 13% | [2]; at 3.7 µM 19% | [2]; at 11.0 µM 35% | [2]; at 33.0 µM 66% | [3]; at 1.2 µM 36% | [3]; at 3.7 µM 48% | [3]; at 11.0 µM 68% | [4]; at 1.2 µM 33% | [4]; at 3.7 µM 55% | [4]; [16] 3% | [4]; [17] 53% | [5]; at 1.2 µM 39% | [5]; at 3.7 µM 59% | [5]; [16] 18% | [5]; at 11.0 µM 65% | [5]; [17] 56% | [6]; at 1.2 µM 25% | [6]; at 3.7 µM 68% | [7]; [16] 23% | [8]; at 1.2 µM 22% | [8]; at 3.7 µM 32% | [8]; at 11.0 µM 49% | [8]; at 33.0 µM 69% | [9]; [16] 22% | [9]; [17] 60% | [9]; at 50.0 µM 62.1% | [10]; at 1.2 µM 28% | [10]; at 3.7 µM 37% | [10]; [16] 43% | [11]; at 1.2 µM 8% | [11]; at 3.7 µM 34% | [11]; at 11.0 µM 68% | [11]; at 100.0 µM 69% | [12]; at 1.2 µM 36% | [12]; at 3.7 µM 48% | [12]; at 11.0 µM 68% | [15]; at 1.2 µM 22% | [15]; at 3.7 µM 16% | [15]; at 11.0 µM 14% | [15]; at 33.0 µM 52% | [15]; at 100.0 µM 32% | [13]; [16] 16% | [13]; at 50.0 µM 56.4% | [14]; at 1.2 µM 19% | [14]; at 3.7 µM 51%

Cc1c2ccnc(C(=O)NCCN(C)C)c2cc2c3cc(O)ccc3n(C)c12
active: [4]; at 33.0 µM 88% | [4]; at 50.0 µM 92.1% | [4]; at 100.0 µM 92%
inactive: [1]; at 1.2 µM 2% | [1]; at 3.7 µM 5% | [1]; at 11.0 µM 10% | [1]; at 33.0 µM 20% | [1]; at 100.0 µM 29% | [2]; at 1.2 µM -2% | [2]; at 3.7 µM 4% | [2]; at 11.0 µM 22% | [2]; at 33.0 µM 44% | [2]; at 100.0 µM 56% | [3]; at 1.2 µM 0% | [3]; at 3.7 µM 2% | [3]; at 11.0 µM 8% | [3]; at 33.0 µM 10% | [3]; at 100.0 µM 30% | [4]; at 1.2 µM 1% | [4]; at 3.7 µM 20% | [4]; [16] 11% | [4]; at 11.0 µM 67% | [4]; [17] 59% | [5]; at 1.2 µM 1% | [5]; at 3.7 µM 6% | [5]; [16] -7% | [5]; at 11.0 µM 14% | [5]; at 33.0 µM 26% | [5]; [17] 7% | [5]; at 50.0 µM 23.8%
